From article PMC11006913

Assays:
Assay in all cases: PBM; 200 nM protein, PBS
Details in all cases: dsDNA, one strand shown
[1] = molecular target: CRX (Homo sapiens, UniProt O43186 26-111)
[2] = molecular target: CRX (Homo sapiens, UniProt O43186 26-111, E42D)
[3] = molecular target: CRX (Homo sapiens, UniProt O43186 26-111, R41L)
[4] = molecular target: NKX3-2 (Homo sapiens, UniProt P78367 192-278, P234S)
[5] = molecular target: NKX3-2 (Homo sapiens, UniProt P78367 192-278)
Chain of NKX3-2 (Homo sapiens, UniProt P78367 192-278) (P78367 192-278): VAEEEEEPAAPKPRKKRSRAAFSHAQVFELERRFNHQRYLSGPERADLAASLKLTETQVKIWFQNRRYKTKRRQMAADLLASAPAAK

Chain of CRX (Homo sapiens, UniProt O43186 26-111, E42D) (O43186 26-111 E42D): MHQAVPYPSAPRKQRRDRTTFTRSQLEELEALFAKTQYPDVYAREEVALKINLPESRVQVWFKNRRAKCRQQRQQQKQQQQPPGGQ
Chain of CRX (Homo sapiens, UniProt O43186 26-111) (O43186 26-111): as the sequence (O43186 26-111 E42D) above, with D17E counted along it
Chain of CRX (Homo sapiens, UniProt O43186 26-111, R41L) (O43186 26-111 R41L): as the sequence (O43186 26-111 E42D) above, with R16L, D17E counted along it
Chain of NKX3-2 (Homo sapiens, UniProt P78367 192-278, P234S) (P78367 192-278 P234S): as the sequence (P78367 192-278) above, with P43S counted along it

Sequence: CCAGTGCA
- binding signal [1]: 8.15 upbm affinity estimate (log intensity, higher = more binding, comparable within an allelic series)
- binding signal [2]: 8.21 upbm affinity estimate (log intensity, higher = more binding, comparable within an allelic series)
- binding signal [3]: 8.38 upbm affinity estimate (log intensity, higher = more binding, comparable within an allelic series)

Sequence: GTAGCAAC
- binding signal [1]: 8.55 upbm affinity estimate (log intensity, higher = more binding, comparable within an allelic series)
- binding signal [2]: 8.49 upbm affinity estimate (log intensity, higher = more binding, comparable within an allelic series)
- binding signal [3]: 8.42 upbm affinity estimate (log intensity, higher = more binding, comparable within an allelic series)

Sequence: GAATAAAC
- binding signal [1]: 10 upbm affinity estimate (log intensity, higher = more binding, comparable within an allelic series)
- binding signal [2]: 9.83 upbm affinity estimate (log intensity, higher = more binding, comparable within an allelic series)
- binding signal [3]: 9.51 upbm affinity estimate (log intensity, higher = more binding, comparable within an allelic series)

Sequence: ACAGGCAC
- binding signal [1]: 8.14 upbm affinity estimate (log intensity, higher = more binding, comparable within an allelic series)
- binding signal [2]: 8.14 upbm affinity estimate (log intensity, higher = more binding, comparable within an allelic series)
- binding signal [3]: 8.23 upbm affinity estimate (log intensity, higher = more binding, comparable within an allelic series)

Sequence: AGTGCACG
- binding signal [1]: 8.25 upbm affinity estimate (log intensity, higher = more binding, comparable within an allelic series)
- binding signal [2]: 8.27 upbm affinity estimate (log intensity, higher = more binding, comparable within an allelic series)
- binding signal [3]: 8.23 upbm affinity estimate (log intensity, higher = more binding, comparable within an allelic series)

Sequence: GATAAACC
- binding signal [1]: 11.4 upbm affinity estimate (log intensity, higher = more binding, comparable within an allelic series)
- binding signal [2]: 11.1 upbm affinity estimate (log intensity, higher = more binding, comparable within an allelic series)
- binding signal [3]: 10.9 upbm affinity estimate (log intensity, higher = more binding, comparable within an allelic series)

Sequence: GGAGACCC
- binding signal [1]: 8.12 upbm affinity estimate (log intensity, higher = more binding, comparable within an allelic series)
- binding signal [2]: 8.25 upbm affinity estimate (log intensity, higher = more binding, comparable within an allelic series)
- binding signal [3]: 8.36 upbm affinity estimate (log intensity, higher = more binding, comparable within an allelic series)

Sequence: CAACCTGC
- binding signal [1]: 8.42 upbm affinity estimate (log intensity, higher = more binding, comparable within an allelic series)
- binding signal [2]: 8.42 upbm affinity estimate (log intensity, higher = more binding, comparable within an allelic series)
- binding signal [3]: 8.35 upbm affinity estimate (log intensity, higher = more binding, comparable within an allelic series)

Sequence: CACCAGGC
- binding signal [1]: 8.58 upbm affinity estimate (log intensity, higher = more binding, comparable within an allelic series)
- binding signal [2]: 8.49 upbm affinity estimate (log intensity, higher = more binding, comparable within an allelic series)
- binding signal [3]: 8.39 upbm affinity estimate (log intensity, higher = more binding, comparable within an allelic series)

Sequence: AATATTAC
- binding signal [1]: 10.1 upbm affinity estimate (log intensity, higher = more binding, comparable within an allelic series)
- binding signal [2]: 9.84 upbm affinity estimate (log intensity, higher = more binding, comparable within an allelic series)
- binding signal [3]: 9.61 upbm affinity estimate (log intensity, higher = more binding, comparable within an allelic series)

Sequence: AAGGGTGG
- binding signal [1]: 8.2 upbm affinity estimate (log intensity, higher = more binding, comparable within an allelic series)
- binding signal [2]: 8.31 upbm affinity estimate (log intensity, higher = more binding, comparable within an allelic series)
- binding signal [3]: 8.33 upbm affinity estimate (log intensity, higher = more binding, comparable within an allelic series)

Sequence: CGCGGCAG
- binding signal [1]: 8.09 upbm affinity estimate (log intensity, higher = more binding, comparable within an allelic series)
- binding signal [2]: 8.17 upbm affinity estimate (log intensity, higher = more binding, comparable within an allelic series)
- binding signal [3]: 8.17 upbm affinity estimate (log intensity, higher = more binding, comparable within an allelic series)

Sequence: GCGTGCAC
- binding signal [1]: 8.43 upbm affinity estimate (log intensity, higher = more binding, comparable within an allelic series)
- binding signal [2]: 8.37 upbm affinity estimate (log intensity, higher = more binding, comparable within an allelic series)
- binding signal [3]: 8.37 upbm affinity estimate (log intensity, higher = more binding, comparable within an allelic series)

Sequence: ACCAGTCG
- binding signal [1]: 8.53 upbm affinity estimate (log intensity, higher = more binding, comparable within an allelic series)
- binding signal [2]: 8.43 upbm affinity estimate (log intensity, higher = more binding, comparable within an allelic series)
- binding signal [4]: 10.4 upbm affinity estimate (log intensity, higher = more binding, comparable within an allelic series)
- binding signal [3]: 8.32 upbm affinity estimate (log intensity, higher = more binding, comparable within an allelic series)
- binding signal [5]: 10.4 upbm affinity estimate (log intensity, higher = more binding, comparable within an allelic series)

Sequence: CAGGAACG
- binding signal [1]: 8.49 upbm affinity estimate (log intensity, higher = more binding, comparable within an allelic series)
- binding signal [2]: 8.54 upbm affinity estimate (log intensity, higher = more binding, comparable within an allelic series)
- binding signal [3]: 8.36 upbm affinity estimate (log intensity, higher = more binding, comparable within an allelic series)

Sequence: GGGCGCAC
- binding signal [1]: 7.78 upbm affinity estimate (log intensity, higher = more binding, comparable within an allelic series)
- binding signal [2]: 7.93 upbm affinity estimate (log intensity, higher = more binding, comparable within an allelic series)
- binding signal [3]: 7.95 upbm affinity estimate (log intensity, higher = more binding, comparable within an allelic series)

Sequence: CACCAGTC
- binding signal [1]: 8.16 upbm affinity estimate (log intensity, higher = more binding, comparable within an allelic series)
- binding signal [2]: 8.23 upbm affinity estimate (log intensity, higher = more binding, comparable within an allelic series)
- binding signal [3]: 8.2 upbm affinity estimate (log intensity, higher = more binding, comparable within an allelic series)

Sequence: TAATCCAA
- binding signal [1]: 13 upbm affinity estimate (log intensity, higher = more binding, comparable within an allelic series)
- binding signal [2]: 13 upbm affinity estimate (log intensity, higher = more binding, comparable within an allelic series)
- binding signal [3]: 12.8 upbm affinity estimate (log intensity, higher = more binding, comparable within an allelic series)

Sequence: GCGTGACC
- binding signal [1]: 8.46 upbm affinity estimate (log intensity, higher = more binding, comparable within an allelic series)
- binding signal [2]: 8.49 upbm affinity estimate (log intensity, higher = more binding, comparable within an allelic series)
- binding signal [3]: 8.39 upbm affinity estimate (log intensity, higher = more binding, comparable within an allelic series)

Sequence: CAGGTGCG
- binding signal [1]: 8.4 upbm affinity estimate (log intensity, higher = more binding, comparable within an allelic series)
- binding signal [2]: 8.3 upbm affinity estimate (log intensity, higher = more binding, comparable within an allelic series)
- binding signal [3]: 8.29 upbm affinity estimate (log intensity, higher = more binding, comparable within an allelic series)

Sequence: CACTAATC
- binding signal [1]: 12.8 upbm affinity estimate (log intensity, higher = more binding, comparable within an allelic series)
- binding signal [2]: 12.6 upbm affinity estimate (log intensity, higher = more binding, comparable within an allelic series)
- binding signal [3]: 12 upbm affinity estimate (log intensity, higher = more binding, comparable within an allelic series)
